High-throughput results deposited in PubChem by The Scripps Research Institute Molecular Screening Center.
Hits are enriched below; roughly 2.5% of the tested compounds scored in any of these assays.
ASK1 primary – human ASK1 kinase inhibition, primary screen | Q99683 | AlphaScreen MKK6 phosphorylation by ASK1, luminescence | AID 1159602 | actives 0.99% (n = 22,000) | inhibition, % at 7.44 µM; in the data active means inhibition above about 35%
Target sequence (Q99683 whole entry, looked up): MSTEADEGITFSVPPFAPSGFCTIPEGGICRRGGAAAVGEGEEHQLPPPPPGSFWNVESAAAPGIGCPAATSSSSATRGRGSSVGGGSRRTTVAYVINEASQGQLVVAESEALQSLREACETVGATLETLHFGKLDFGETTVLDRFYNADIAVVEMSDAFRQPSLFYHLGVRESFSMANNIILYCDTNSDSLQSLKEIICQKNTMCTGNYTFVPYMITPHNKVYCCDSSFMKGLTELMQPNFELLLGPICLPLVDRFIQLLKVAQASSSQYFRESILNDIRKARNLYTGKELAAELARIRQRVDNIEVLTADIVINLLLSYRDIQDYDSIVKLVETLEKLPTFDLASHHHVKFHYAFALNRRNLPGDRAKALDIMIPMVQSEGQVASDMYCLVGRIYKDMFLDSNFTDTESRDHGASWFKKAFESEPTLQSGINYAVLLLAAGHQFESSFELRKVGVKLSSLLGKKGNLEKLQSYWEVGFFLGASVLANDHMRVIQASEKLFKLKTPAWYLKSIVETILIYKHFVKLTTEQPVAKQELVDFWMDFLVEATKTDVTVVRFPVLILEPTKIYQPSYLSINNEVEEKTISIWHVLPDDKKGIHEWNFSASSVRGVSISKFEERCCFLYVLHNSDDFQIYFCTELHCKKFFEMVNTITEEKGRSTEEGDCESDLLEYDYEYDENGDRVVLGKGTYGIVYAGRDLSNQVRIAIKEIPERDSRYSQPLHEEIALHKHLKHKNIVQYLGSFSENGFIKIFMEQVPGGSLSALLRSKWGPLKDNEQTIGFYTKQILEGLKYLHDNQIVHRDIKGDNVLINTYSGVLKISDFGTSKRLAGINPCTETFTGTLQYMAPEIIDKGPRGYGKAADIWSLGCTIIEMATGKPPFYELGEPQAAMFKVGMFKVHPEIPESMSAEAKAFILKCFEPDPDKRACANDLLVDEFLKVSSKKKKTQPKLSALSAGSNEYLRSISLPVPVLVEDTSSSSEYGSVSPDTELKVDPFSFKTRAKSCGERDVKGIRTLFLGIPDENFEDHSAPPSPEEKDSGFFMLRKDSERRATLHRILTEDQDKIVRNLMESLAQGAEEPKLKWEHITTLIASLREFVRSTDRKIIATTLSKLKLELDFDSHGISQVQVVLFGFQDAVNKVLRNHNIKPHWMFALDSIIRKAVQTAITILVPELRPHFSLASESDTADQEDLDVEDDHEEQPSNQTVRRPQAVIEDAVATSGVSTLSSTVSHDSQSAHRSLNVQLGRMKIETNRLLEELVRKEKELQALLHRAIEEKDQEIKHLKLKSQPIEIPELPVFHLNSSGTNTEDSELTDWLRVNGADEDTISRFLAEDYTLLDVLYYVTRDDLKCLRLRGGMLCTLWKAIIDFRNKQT
ULK1 primary – blocks human autophagy kinase ULK1; O75385; AlphaScreen Atg13 phosphorylation by ULK1, luminescence; inhibition, % at 5.96 µM; actives 1.9% (n = 30,000); in the data active means inhibition above about 43%
AlphaScreen intf – AlphaScreen optical interference dose response, ASK1 counter-screen. AID 1159604. actives 20% (n = 220). AlphaScreen TruHits beads, signal interference counterscreen. IC50, µM. shares compounds with ASK1 primary;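 active means IC50 of 10 µM or lower in the counterscreen; inactive means IC50 above 10 µM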;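 further: loss of AlphaScreen light from TruHits beads alone with no ASK1 enzyme present; potency of signal reduction so a low IC50 flags an assay artifact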
Of the large screens only hits and unclear results are named; the others gave an inactive call (follow-up assays come after a bar, where shown).

Cc1cc(N2CCN(C)CC2)nc(N2CCN(S(=O)(=O)c3ccc(F)cc3)CC2)n1	none (no result: ASK1 primary)
Cc1cccc(C(=O)N2CCN(c3nc(C)cc(N4CCN(C)CC4)n3)CC2)c1	none (no result: ASK1 primary)
CC(=O)Nc1ccccc1Nc1cc(Nc2ccc3c(c2)CC(=O)N3)ncc1C(F)(F)F	ULK1 primary 82
OCc1ccccc1Nc1ccnc(Nc2ccc(N3CCOCC3)cc2)c1	none
CS(=O)(=O)NC1CCC(Nc2cc(Nc3ccccc3C(N)=O)c(C(F)(F)F)cn2)CC1 (configuration not stated)	none
c1cnc2ccc(Nc3nc(NCc4nc5ccccc5[nH]4)c4[nH]cnc4n3)cc2c1	none
FC(F)(F)c1ccc(Cn2cnc3c(NCc4cccc(C(F)(F)F)c4)nc(N4CCN(Cc5ccc6c(c5)OCO6)CC4)nc32)cc1	none
Fc1cc(-c2nc(Nc3cccc(Cn4ccnc4)c3)ncc2F)cc(N2CCOCC2)c1	ULK1 primary 79
Cc1ccc(-c2ncn(-c3ccc(Nc4ncc(Cl)c(-c5ccnn5C)n4)cc3)n2)cn1	ASK1 primary 42.9 | AlphaScreen intf inactive
CCN1CCN(C(=O)Cl)C(=O)C1=O	none (no result: ASK1 primary)
COc1ccc(CCNc2nc(Nc3ccncc3)nc3c2ncn3-c2ccsc2)cc1	none
Cn1c(Nc2cc(NCCOc3ccccc3)nc(N)n2)nc2ccccc21	none
CCN(Cc1ccccc1)C(=O)Nc1ccc(-c2cn[nH]c2)cc1OCCN1CCCC1	none
c1ccc(CCn2nc(-c3ccnc(Nc4ccc(N5CCOCC5)cc4)c3)cc2Nc2ccccc2)cc1	ASK1 primary 56.2 | AlphaScreen intf inactive
c1cncc(CNc2nc(NCc3ccc4c(c3)OCO4)nc3c2ncn3-c2ccsc2)c1	none
O=C1CCCN1CCCNc1nc(Nc2ccncc2)nc2c1ncn2-c1ccccc1	none
O=C(NC1CC1)c1ccc(-c2nc(NCc3cccc(C(F)(F)F)c3)c3ncn(-c4ccccc4)c3n2)cc1	ASK1 primary 44.7 | AlphaScreen intf inactive
Oc1cc(O)cc(O)c1	none (no result: ASK1 primary)
COc1ccc2c(c1)CC(C(=O)Nc1ccc(-c3cn[nH]c3)cc1OCCOCc1ccccc1)CO2 (configuration not stated)	ASK1 primary 42.9 | AlphaScreen intf inactive
Cc1nn(C)c(C)c1-c1nc(NCCOc2ccccc2)c2ncn(Cc3ccc(C(F)(F)F)cc3)c2n1	none
CC(=O)Nc1ccc(Nc2nc(-c3ccc(N4CCOCC4)nc3)nc3c2ncn3C(C)C)cc1	ULK1 primary 44
Cc1ccc(-c2cccc3cnc(Nc4ccc(-n5cnc(C)n5)cc4)nc23)cn1	ASK1 primary 39.1 | AlphaScreen intf inactive
Cn1cc(-c2ccc3cnc(Nc4ccc(-n5cnc(N6CCOCC6)n5)cc4)nc3n2)cn1	none
Cc1nc(C)n(-c2ccc(Nc3nccc(-c4cccc(-n5cncn5)c4)n3)cc2)n1	ASK1 primary 48.1 | AlphaScreen intf inactive
Nc1cccc(-c2nc(NCc3cccnc3)c3ncn(-c4ccccc4)c3n2)c1	none
c1nc(NCCN2CCOCC2)c2[nH]c(N3CCC(N4CCOCC4)CC3)nc2n1	none
CC(C)CNC(=O)c1ccc2c(c1)CC(c1nc3ncc(-c4ccnc(N)n4)cc3[nH]1)CO2 (configuration not stated)	ASK1 primary 42.3 | AlphaScreen intf inactive
CNC(=O)c1ncccc1Nc1cc(Nc2ccc3c(c2)NC(=O)C3)ncc1C(F)(F)F	none
O=C(c1cc2nc(-c3ccco3)cc(C(F)(F)F)n2n1)N1CCCCC1	none (no result: ASK1 primary)
O=C(Nc1ccccc1)c1ccccc1Nc1ccnc(Nc2ccc(N3CCOCC3)cc2)c1	ASK1 primary 37.1 | AlphaScreen intf inactive
O=C(NCCN1CCOCC1)c1cccc(Nc2ccc3ncccc3c2)n1	none
c1ccc(CCn2ncc(-c3ccnc(Nc4ccc(N5CCOCC5)cc4)c3)c2Nc2ccccc2)cc1	ASK1 primary 40.8 | AlphaScreen intf inactive
O=C(Nc1cnn(-c2cccc(C(=O)Nc3ccc(N4CCOCC4)cc3)c2)c1)Nc1ccccc1Cl	none
CCCNC(=O)c1cnc(Br)s1	none
COc1ccc(Nc2nc(NCc3cccc(C(F)(F)F)c3)c3[nH]cnc3n2)cn1	none
COc1cc(Nc2nc(N3CCc4ccccc4C3)nc3c2ncn3C(C)C)cc(OC)c1OC	ASK1 primary 40.2 | AlphaScreen intf inactive
O=C(Nc1ccc2[nH]ncc2c1)C1COc2ccccc2O1 (configuration not stated)	none
N#Cc1cc(-c2ccnc(Nc3ccc(-c4ccccn4)cc3)n2)cc(N2CCOCC2)c1	none
c1cnn(Cc2ccc(Nc3nccc(-c4cncc(N5CCOCC5)c4)n3)cc2)c1	none
NC(C(=O)N1CCC(Nc2ccc3[nH]ncc3c2)C1)c1ccc(C(F)(F)F)cc1 (configuration not stated)	none
O=C(O)CCCC[C@H]1SC[C@H]2NC(=O)N[C@H]21	ULK1 primary 100 (no result: ASK1 primary)
c1cc(-c2cncc(N3CCOCC3)c2)nc(Nc2ccc3c(c2)OCCO3)n1	none
Cc1nc(Nc2ccccc2)cc(-c2cncc(-c3ccc(F)cc3)c2)n1	none (no result: ASK1 primary)
CCOc1ccc(-c2cc(=O)c3cc(NC(=O)c4ccc(OC)c(OC)c4)ccc3o2)cc1	none (no result: ASK1 primary)
CC(C)n1c(N2CCN(Cc3ccc4c(c3)OCO4)CC2)nc2c(Nc3ccc(N4CCOCC4)cc3)ncnc21	none
O=C1CCCN1CCCNc1nc(Nc2cccnc2)nc2nc[nH]c12	none
Fc1cc(-c2nc(Nc3ccc(Cn4ccnc4)cc3)ncc2F)cc(N2CCOCC2)c1	none
FC(F)(F)c1cccc(CNc2cc(N3CCC(N4CCOCC4)CC3)ncn2)c1	none
CN(C)Cc1cnc(Nc2ccc(N3CCOCC3)cc2)cc1Nc1ccccc1C#N	none
CC(=O)c1cccc(-c2nccc(Nc3ccc(Oc4ccccc4)cc3)n2)c1	none
COc1cc2nc(Nc3cccc(N(C)C)c3)nc(Nc3ccccc3)c2cc1OC	ASK1 primary 42.2 | AlphaScreen intf 4.34
CC(C)N(CCNc1cc(-c2ccccc2)ncn1)C(C)C	none
COc1cc2nc(Nc3cccc(N(C)C)c3)nc(Nc3ccc(NC(C)=O)cc3)c2cc1OC	ASK1 primary 54.7 | AlphaScreen intf 8.66
c1ccc(CN2CCC(Nc3ncnc4nc(Nc5ccncn5)[nH]c34)CC2)cc1	ULK1 primary 55
CCn1c(=O)[nH]c2ncnc(-c3ccc(NC(=O)Nc4cccc(C(=O)NC(C)C)c4)cc3)c21	none
O=C(Nc1ccc(N2CCOCC2)cc1)c1csc(Nc2ncccn2)n1	ULK1 primary 53
COc1cccc(CN(C)C(=O)c2cc3ccc(-c4cn[nH]c4)cc3n2C)c1	none
COc1cc(Nc2nc(NCCN(C(C)C)C(C)C)c3[nH]cnc3n2)cc(OC)c1OC	none
CN1CCN(c2ccc(Nc3cc(Nc4ccccc4C(N)=O)ccn3)cc2)CC1	none
CO/N=C(\C(=O)O)c1csc(NC(=O)CCl)n1	none (no result: ASK1 primary)
Cc1c[nH]c2ncnc(-c3ccc(NC(=O)Nc4ccccc4)cc3)c12	ASK1 primary 39.2 | AlphaScreen intf inactive
N#Cc1ccccc1Nc1cc(NC(=O)Cc2ccc(F)cc2)ncc1C(F)(F)F	none
